Assay results reported in PubChem BioAssay (NCATS).
Several values for one entry are separate records, joined by “and”; a condition that tells them apart may be missing. Equal entries are not always repeated. Inconclusive results are not listed. Activity calls are given as the source filed them. The call rests on the fitted dose curve; in most records, active means well fitted cell-killing curve with a large enough effect; inconclusive means small, poorly fitted or top-dose-only effect, or effect the other way; inactive means flat fitted curve, though single readings scatter.

System: CAOV3
Experiment: Primary qHTS to identify gynecologic anti-cancer compounds using libraries of approved drugs and bioactive compounds (AID 1345084); further: nearly all actives have a fitted effect of over 55% in size
Settings: Gynecologic cancer cell panel viability, ATPlite luminescence, 48 h; series mostly up to 57.5 µM; activity change, negative = cytotoxicity: at the top concentration
Description: National Center for Advancing Translational Sciences [NCATS] Assay Overview: Chemotherapeutic drug responses vary from cancer to cancer and from patient to patient. These variations could be caused by a number of factors including patient genomic background, tumor mutations, tumor heterogeneity, and aspects of drug treatment. Chemotherapeutic drug resistance is also a common issue and can lead to ineffective treatment and patient death. Here we have profiled the cell killing effects of thousands of compounds to characterize the responses in three gynecological cancers, identify cancer-selective compounds, and understand the diversity of responses to these compounds from pan-cancer suppressors to single cell line selective compounds. In this assay, we screened a 7,914 compound drug library that included approved drug and bioactive compounds in six ovarian, three cervical, and […] placental cancer cell lines using the ATPlite assay for cell viability. […] The cervical cancer cell lines included HeLa, Ca Ski, and C-33 A. The placental cancer cell lines included JEG-3. HEK 293T cells were used as the control cell line to determine the selectivity index. ATPlite is a luminescence based assay reliant on the conversion of a luciferase substrate to light in the presence of ATP. As a cytotoxic compound will suppress growth and decrease the number of cells, the concentration of ATP will decrease, and less light signal will be detected in the well.
Assay Protocol Summary: 1,000 cells in 4 uL of media were dispensed into white, solid bottom 1536-well plates using a Multidrop Combi (Thermo Scientific). The Assay plates were incubated for 16 hours at 37 C with 5% CO2 in assay plates, followed by the addition of 23 nL of DMSO or drug dissolved in DMSO. Each compound was assayed in five concentrations (0.092, 0.46, 2.3, 11.5, and 57.5 uM), using the automated Wako 1536 Pin Tool workstation and incubated at 37 C with 5% CO2 48 hours. 4 uL of ATPlite, the ATP monitoring reagent, was then added to the each well of the assay plates using the Multidrop Combi reagent dispenser followed by incubation for 15 minutes at room temperature. The resulting luminescence was measured using the ViewLux plate reader.
On the % scale 0 is the no-effect control and ±100 the full control effect; potency means the concentration at half of the fitted maximal effect.

SMILES | Potency | activity change, negative = cytotoxicity
COc1ccc(-c2cc3c(C)nc(N)nc3n(C3CCC(OCCO)CC3)c2=O)cn1 (stereo not given) | 1 µM (active) | 
C[C@@H](Oc1cc(-c2cnn(C3CCNCC3)c2)cnc1N)c1c(Cl)ccc(F)c1Cl | 11.2 µM (active) and 12.6 µM (active) | 
Cc1cc(Nc2cc(CN3CCOCC3)c3nc(C)c(Cc4ccc(Cl)cc4F)n3n2)n[nH]1 |  | -8.39% (inactive)
O=C(Nc1cc(C(F)(F)F)cc(C(F)(F)F)c1)c1cc(Cl)ccc1O | 8.91 µM (active) | 
CCCn1c(=O)c2[nH]c(-c3cnn(Cc4cccc(C(F)(F)F)c4)c3)nc2n(CC)c1=O |  | 12.2% (inactive)
C=CC(=O)Nc1cccc(Oc2nc(Nc3ccc(N4CCN(C)CC4)cc3)ncc2Cl)c1 | 7.94 µM (active) | 
Cc1cnc(-c2cnc(NCCNc3ccc(C#N)cn3)nc2-c2ccc(Cl)cc2Cl)[nH]1 |  | -15.8% (inactive)
COc1cccc2nc(-c3cccs3)nc(NN3C(=O)C=C(C)C3=O)c12 | 15.8 µM (active) | 
CC1(O)CC(c2nc(-c3ccc4ccc(-c5ccccc5)nc4c3)c3c(N)nccn23)C1 (stereo not given) |  | -1.13% (inactive)
C=CC(=O)Nc1cc2c(Nc3ccc(F)c(Cl)c3)ncnc2cc1OCCCN1CCOCC1 | 10 µM (active) | 
COc1ccc2c(OCc3nnc4ccc(-c5ccccc5)nn34)ccnc2c1 |  | 12.8% (inactive)
CC(C)c1cc(-c2n[nH]c(=O)n2-c2ccc3c(ccn3C)c2)c(O)cc1O |  | -43.5% (inactive)
CC(=O)c1c(C)c2cnc(Nc3ccc(N4CCNCC4)cn3)nc2n(C2CCCC2)c1=O |  | 11.3% [at 6.55 µM] (inactive)
COc1cc2c(cc1-c1c(C)noc1C)ncc1[nH]c(=O)n([C@H](C)c3ccccn3)c12 |  | -27.9% (inactive)
CCn1cc(-c2ccnc3[nH]c(-c4cccc(CN(C)C)c4)cc23)c(-c2ccc(NC(=O)N(C)C)cc2)n1 |  | -34.9% [at 25.3 µM] (inactive)
CC(=O)Nc1nc(C)c(-c2ccc(Cl)c(S(=O)(=O)NCCO)c2)s1 | 14.1 µM (active) | 
Cn1cc(-c2ccncc2)c(-c2ccc(OCc3ccc4ccccc4n3)cc2)n1 |  | 10% (inactive)
O=c1c2ccccc2nc2n1CCc1c-2[nH]c2ccccc12 |  | 21.8% (inactive)
CC(=O)Nc1sc2c(c1-c1nc3ccccc3s1)CNC2 |  | -26% (inactive)
Cc1cn2cc(C(=O)N(C)CCO)cc(N[C@@H]3CCOc4cccc(C)c43)c2n1 |  | 1.55% (inactive)

SMILES | Potency | activity change, negative = cytotoxicity
COC(=O)Nc1ccc(-c2nc(N3CCOCC3)c3cnn(C4CCN(Cc5cccnc5)CC4)c3n2)cc1 | 8.91 µM (active) | 
Cc1c(Cn2c(C)nc3c(C(=O)O)cc(N4CCOCC4)cc32)cccc1C(F)(F)F |  | -16% (inactive)
COc1ccc2c(c1)CC[C@@H](CN(C)CC(=O)O)[C@H]2c1ccccc1 |  | 7.27% (inactive)
CC(C)c1nn(-c2c(Cl)cccc2Cl)c2nc(Cc3ccc(OCCO)cc3)[nH]c(=O)c12 | 0.158 µM (active) | 
CCCCCN(CCC12CC3CC(CC(C3)C1)C2)C(=O)NCCCc1ccncc1 |  | 44.2% (inactive)
C#Cc1cccc(Nc2ncnc3cc(OC)c(OCCCCCCC(=O)NO)cc23)c1 | 7.94 µM (active) | 
CC[C@@]1(O)C(=O)OCc2c1cc1n(c2=O)Cc2cc3cc(O)ccc3nc2-1 | 0.355 µM (active) | 
CCn1nnc2c(N3CCOCC3)nc(-c3ccc(NC(=O)Nc4ccc(C(=O)N5CCN(C)CC5)cc4)cc3)nc21 | 0.316 µM (active) | 
CCc1cc2c(cc1N1CCC(N3CCOCC3)CC1)C(C)(C)c1[nH]c3cc(C#N)ccc3c1C2=O |  | 7.73% [at 25.3 µM] (inactive)
CC(C)c1noc(N2CCC(COc3ccc(-c4ccc(S(C)(=O)=O)cc4)nc3)CC2)n1 |  | -4.74% (inactive)
CC1COC2(CCN(c3nc(=O)c4cc(C(F)(F)F)cc([N+](=O)[O-])c4s3)CC2)O1 (stereo not given) |  | 25.1% (inactive)
CS(=O)(=O)N1CCN(Cc2cc3nc(-c4cccc5[nH]ncc45)nc(N4CCOCC4)c3s2)CC1 |  | -42.5% (inactive)
Cc1c(C)n(Cc2ccc(-c3ccccc3C(=O)O)cc2)c2ccc(C(=O)N[C@@H](C)c3ccc([N+](=O)[O-])cc3)cc12 |  | 10.9% (inactive)
Cc1ccc(NC(=O)C2(c3ccc4c(c3)OC(F)(F)O4)CC2)nc1-c1cccc(C(=O)O)c1 |  | 14.1% (inactive)
CC(C)(O)CCc1ccc(OCc2cc(-c3cccc(OC(F)F)c3)c3ncccc3c2)cc1 |  | -3% (inactive)
NC1(Cc2ccc(Cl)cc2)CCN(c2ncnc3[nH]ccc23)CC1 |  | -1.47% (inactive)
COc1cc2c(Oc3ccc(NC(=O)C4(C(=O)Nc5ccc(F)cc5)CC4)cc3F)ccnc2cc1OCCCN1CCOCC1 | 10 µM (active) | 
C1Cc2[nH]nc(-c3nn[nH]n3)c2C1 |  | 9.62% (inactive)
O=C(CCCCCCC(=O)Nc1ccc([C@H]2O[C@@H](CSc3nc(-c4ccccc4)c(-c4ccccc4)o3)C[C@@H](c3ccc(CO)cc3)O2)cc1)NO |  | 5.48% (inactive)
O=C(O)CCCc1c[nH]c2ccccc12 |  | 8.67% (inactive)
